Among the data in PubChem BioAssay (NCATS) are Potency values, retold here.

Holding throughout (test): qHTS profiling for inhibitors of Plasmodium falciparum proliferation (AID 504749); also: nearly all actives have a fitted effect of over 60% in size
Holding throughout (conditions): P. falciparum in erythrocytes, SYBR Green DNA, 72 h; series mostly up to 28.7 µM

The test system of assay [1] is CP269. In outline:
(§1)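 In a 72 h erythrocytic culture (37 C, humidified, 5% CO2) at 2.5% hematocrit and 0.3% starting parasitemia, compounds were tested; SYBR Green I in detergent lysis buffer stained parasite DNA overnight.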

Assay [2] concerns CP286. In outline:
as §1

Assay [3] has as its system CP291. In outline: as §1
In assay [4] the test system is CP297. In outline:
as §1

For assay [5], the system named is CP305. In outline:
as §1

The test system of assay [6] is CP325. In outline:
as §1

Assay [7] concerns CP335. In outline:
as §1

Assay [8] concerns DFO2036. In outline:
as §1

The test system of assay [9] is DIV14. In outline:
as §1

Assay [10] concerns DIV17. In outline:
as §1

The test system of assay [11] is Dd2. In outline: as §1
Assay [12] relates to GB4. In outline: as §1
The subject of assay [13] is HB3. In outline: as §1
The subject of assay [14] is ICS. In outline: as §1
Assay [15] relates to JCK. In outline:
as §1

The subject of assay [16] is CP315. In outline:
as §1

In assay [17] the test system is CP329. In outline: as §1
Assay [18] deals with DIV30. In outline: as §1
For assay [19], the system named is ECU. In outline: as §1
Assay [20] relates to FAB9. In outline: as §1

Molecules are shown by their SMILES. Records with an inconclusive call do not appear. Activity calls are given as the source filed them. Calls follow the shape of the dose curve; as a rule, active = well fitted inhibition curve with a large enough effect; inconclusive = small, poorly fitted or top-dose-only effect; inactive = flat fitted curve, though single readings scatter.
Potency is read from the fitted curve at half-maximal effect.

Turning to `CC(=O)[C@]1(O)Cc2c(O)c3c(c(O)c2[C@@H](O[C@H]2C[C@H](N)[C@H](O)[C@H](C)O2)C1)C(=O)c1c(O)cccc1C3=O`, the Potency was 9.53 µM (active) in [1]; 2.24 µM (active) in [2]; 9.53 µM (active) in assay [3]; 13.5 µM (active) in assay [4]; 7.57 µM (active) in assay [5]; 15.1 µM (active) in assay [6]. Also, the Potency is 5.36 µM (active) in assay [7]; 7.94 µM (active) in assay [8]; 4.26 µM (active) in [9]; 4.78 µM (active) in assay [10]; 3.16 µM (active) in assay [11]; 4.78 µM (active) in [12]. In addition, the values for the Potency in assay [13], in assay [14] and in assay [15] were 7.94 µM (active), 2 µM (active) and 11.2 µM (active), respectively.

Regarding `Cc1cc(O)c2ccccc2c1O`, the Potency result in assay [1], in [2], in assay [3], in [4], in assay [5] and in assay [16] was “inactive” in each case. Moreover, the Potency entry in assay [6], in assay [17], in assay [8], in [18], in [19] and in assay [20] was “inactive” throughout. Further, the Potency entry in assay [13] and in assay [15] was “inactive” throughout.

`CCCSc1ccc2nc(NC(=O)OC)[nH]c2c1`: the Potency result in assay [1], in [2], in [3], in [4], in assay [5] and in [16] was “inactive” throughout. In addition, the Potency entry in [6], in [17], in assay [7], in assay [8], in [9] and in assay [10] was “inactive” in each case. Moreover, the Potency entry in assay [11], in [19], in [20], in [12], in assay [13] and in [14] was “inactive” each time. In addition, the Potency entry in assay [15] was “inactive”.

For the molecule `O=C1CN(/N=C/c2ccc(-c3ccc([N+](=O)[O-])cc3)o2)C(=O)N1`, the Potency result in [1], in assay [2], in assay [3], in assay [4], in [5] and in assay [16] was “inactive” throughout. In addition, the Potency entry in assay [6], in assay [17], in assay [7], in assay [8], in assay [18] and in assay [11] was “inactive” in each case. For the same molecule, the Potency result in [19], in assay [20], in assay [13], in [14] and in assay [15] was “inactive” each time.

Regarding `CN1[C@@H]2CC[C@H]1CC(OC(=O)C(CO)c1ccccc1)C2` (some centres undefined), the Potency entry in [1], in assay [2], in assay [3], in assay [4], in assay [5] and in assay [16] was “inactive” each time. Also, the Potency result in assay [6], in [17], in assay [7], in assay [8], in [9] and in assay [10] was “inactive” in each case. Further, the Potency result in [11], in assay [19], in assay [20], in assay [12], in assay [13] and in assay [14] was “inactive” each time. In addition, the Potency result in assay [15] is “inactive”.

In the case of `N=c1ccn2c(n1)O[C@H]1[C@H](O)[C@@H](CO)O[C@H]12`, the Potency entry in assay [1], in assay [2], in assay [3], in assay [5], in assay [16] and in [6] was “inactive” each time. In addition, the Potency result in assay [17], in assay [7], in [8], in assay [9], in assay [10] and in assay [18] was “inactive” in each case. Besides, the Potency result in [11], in [19], in [20], in assay [12], in [13] and in assay [14] was “inactive” each time. In addition, the Potency result in [15] is “inactive”.

As for `CCCC(=O)OC[C@@H](OC(=O)CCC)[C@@H](OC(=O)CCC)[C@H](Cn1c2nc(=O)[nH]c(=O)c-2nc2cc(C)c(C)cc21)OC(=O)CCC`, the Potency result in [1], in assay [3], in [4], in assay [16], in assay [6] and in [17] was “inactive” throughout. Also, the Potency result in assay [9], in assay [18] and in assay [15] was “inactive” each time. For the same molecule, the Potency in assay [11] was 11.2 µM (active).

As for `CC(N)C(=O)OC(C)(C)Cc1ccc(Cl)cc1` (centres undefined), the Potency in assay [4] was 9.53 µM (active); in [9], 9.53 µM (active); in assay [10], 8.49 µM (active); in assay [11], 7.94 µM (active); in assay [12], 5.36 µM (active). In addition, the Potency result in assay [16], in assay [20], in assay [13] and in [15] was “inactive” in each case.

Take `Cc1[nH]cnc1CN1CCc2c(c3ccccc3n2C)C1=O`: the Potency result in assay [1], in assay [2], in assay [3], in [4], in assay [5] and in [16] was “inactive” in each case. In addition, the Potency result in assay [6], in assay [17], in assay [7], in assay [8], in [10] and in [18] was “inactive” in each case. Further, the Potency entry in assay [11], in assay [19], in assay [20], in [12], in assay [13] and in assay [14] was “inactive” throughout. Besides, the Potency result in assay [15] was “inactive”.

With `c1ccc2sc(SN3CCOCC3)nc2c1`, the Potency result in [1], in [2], in assay [3], in assay [4], in assay [5] and in [16] was “inactive” each time. In addition, the Potency result in assay [6], in [17], in [7], in assay [8], in assay [18] and in [20] was “inactive” throughout. Besides, the Potency result in assay [12], in assay [13] and in assay [15] was “inactive” in each case. In addition, the Potency in assay [14] is 12.6 µM (active).

As to `COc1ccc(/C=C/C(=O)Nc2ccccc2C(=O)O)cc1OC`, the Potency result in assay [1], in assay [2], in assay [3], in [4], in [5] and in assay [16] was “inactive” in each case. The Potency entry in assay [6], in [17], in [7], in [8], in [9] and in [10] was “inactive” in each case. Moreover, the Potency entry in assay [11], in assay [19], in assay [20], in assay [13], in assay [14] and in [15] was “inactive” throughout.

Take `COC(=O)C1=C(C)NC(C)=C(C(=O)OCC(C)C)C1c1ccccc1[N+](=O)[O-]` (centres undefined): the Potency was 8.91 µM (active) in assay [2]; 12 µM (active) in assay [3]; 16.9 µM (active) in assay [4]; 12 µM (active) in [6]; 10.7 µM (active) in assay [9]; 16.9 µM (active) in assay [18]. Also, the Potency is 10 µM (active) in assay [19], 12 µM (active) in assay [12] and 3.55 µM (active) in assay [14].
